Compound activity from PubChem BioAssay.
A selection: hits, their analogues and other compounds. The true share with any hit is near 12%.
L major viab: Leishmania major promastigote growth inhibition; Leishmania major promastigotes, resazurin fluorescence viability; inhibition, % at 10 µM; 200,000 compounds, 9% hits; AID 1063; in the data active = inhibition above about 50%;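 note: promastigotes grown with compound for 44 hours at 28 °C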
ROMK primary: modulators of human ROMK potassium channel; P48048; Tet-inducible ROMK, thallium flux fluorescence; actives lie on both sides; B-score at 10 µM; 130,000 compounds, 2% hits;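 active = signal ratio slope over the read window, or its plate-corrected B-score, at least 3 SD from the plate mean, either direction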;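 note: B-score of the F/F0 ratio slope over 7 to 12 s after thallium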
Target sequence (P48048 whole entry, looked up): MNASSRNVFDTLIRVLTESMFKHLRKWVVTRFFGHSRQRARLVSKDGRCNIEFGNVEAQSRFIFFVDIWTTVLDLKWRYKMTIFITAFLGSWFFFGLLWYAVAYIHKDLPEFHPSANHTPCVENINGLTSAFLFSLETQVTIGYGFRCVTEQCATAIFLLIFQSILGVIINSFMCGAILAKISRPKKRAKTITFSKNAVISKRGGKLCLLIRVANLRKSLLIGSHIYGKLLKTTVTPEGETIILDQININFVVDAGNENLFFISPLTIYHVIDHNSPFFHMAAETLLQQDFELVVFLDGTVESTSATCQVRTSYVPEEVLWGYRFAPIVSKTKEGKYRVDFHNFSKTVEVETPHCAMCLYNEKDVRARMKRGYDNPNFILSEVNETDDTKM
WT yeast gro inh: growth inhibition of WT yeast, mitochondrial fusion screen; mitochondrial fusion phenotypic screen, WT strain; AID 1362; inhibition, % at 10 µM; 190,000 compounds, 2.1% hits; in the data active = inhibition above about 58%; tested in S. cerevisiae
Calpain2 inh: inhibitors of pig calpain II; purified calpain II, fluorogenic peptide substrate, 30 min; inhibition, % at 16 µM; 220,000 compounds, 0.37% hits; AID 1236;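 active = inhibition above about 50%, limit read from the data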
KCC2 mod: modulators of human KCC2 chloride dependent transport; Q9H2X9; KCC2 cells, thallium flux FluoZin-2 fluorescence; B-score of Tl+ flux slope (higher = more flux/activation; lower = inhibition) at 10 µM; 190,000 compounds, 2.2% hits; AID 1456;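 active = thallium flux slope and its plate-corrected score both differing from the plate sample mean at a set confidence after two filtering rounds, in either direction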;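 note: slope of fluorescence scaled to starting intensity during 10 to 20 s after thallium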
Large screens that a line does not name were inactive.

COc1cccc(NC(=O)COC(=O)c2c3c(nc4ccccc24)CCC(C)C3)c1 (stereo not given)	L major viab 54 (no result: ROMK primary)
Cn1c(CO)cnc1-c1ccccc1	none (no result: L major viab, WT yeast gro inh)
CN(C)c1ccnc(Oc2ccc(C(C)(C)C)cc2)c1C#N	Calpain2 inh 59 (no result: ROMK primary, KCC2 mod)
Cc1ccc2cc(CN(CCN3CCCC3)C(=O)Nc3ccc(F)cc3)c(=O)[nH]c2c1C	L major viab 72.8 (no result: ROMK primary)
Cc1ccc(-c2cc(=O)c3cc(C)ccc3[nH]2)cc1	none
Cc1ccc(O)c(N=NC2=C(O)CC(C)(C)CC2=O)c1	L major viab 99
CCOC(=O)c1cnc(SC2CCc3ccccc3C2=O)nc1N (stereo not given)	Calpain2 inh 59.3 (no result: ROMK primary)
O=C(NNC(=O)C(O)(c1ccccc1)c1ccccc1)C1CC1	none
CCOC(=O)NC(=O)COC(=O)Cc1cc(OC)c(OC)c(OC)c1	none (no result: KCC2 mod)
CSCc1nnc(NC(=O)c2ccc(S(=O)(=O)N(C)C)cc2)o1	none
CC1=CC(=Nc2c(C)n(C)n(-c3ccccc3)c2=O)C=CC1=O	none (no result: L major viab, WT yeast gro inh)
COc1ccccc1CNC(=O)c1ccc(-c2ccccc2C(F)(F)F)o1	WT yeast gro inh 64
COc1cccc(CC(Cc2nc3ccccc3[nH]2)c2nc3ccccc3[nH]2)c1 (stereo not given)	L major viab 69
CCC(=O)c1ccc(OC(C)C(=O)NC2(C#N)CCCCC2)cc1 (stereo not given)	none
O=C(CCc1ccc(S(=O)(=O)N2CCOCC2)cc1)Nc1nc(COc2ccccc2)cs1	L major viab 96
O=C(COC(=O)c1ccc(S(=O)(=O)Nc2ccccc2)cc1)NCc1ccco1	none
CCOC(=O)C1=C(c2ccccc2)NC(=S)NC1c1ccc(Cl)c([N+](=O)[O-])c1 (stereo not given)	L major viab 57.8
COc1ccc(/C=N/NC(=O)c2cccc(NC(=O)c3ccccc3Cl)c2)c(OC)c1	L major viab 53
CC(=O)C1C(c2cccc(F)c2)NC(=O)NC1(O)C(F)(F)F (stereo not given)	none (no result: ROMK primary)
Cc1cc(/C=C2/SC(=O)NC2=O)c(C)n1-c1ccc(N2CCOCC2)cc1	L major viab 57
COc1ccccc1C(=O)Nc1ccc2c(c1)nc(CCNC(C)=O)n2C	none
COCc1c(C#N)c(NCc2cc(OC)c(OC)c(OC)c2)nc(C)c1[N+](=O)[O-]	none (no result: L major viab, ROMK primary, WT yeast gro inh)
COC(=O)c1ccc(-n2nnnc2SCC(=O)Nc2ccccc2C(=O)OC)cc1	none (no result: KCC2 mod)
CCc1ccc2c(c1)/C(=C/C(=O)c1cccs1)C(=O)N2	L major viab 101 (no result: ROMK primary)
COc1ccccc1NC(=O)/C=C1\NC(=O)CS1	L major viab 88
CCN1CCN(C(=O)c2ccc(Sc3ccccc3Cl)c([N+](=O)[O-])c2)CC1	L major viab 88.7
CC(=O)c1ccc(N2CCN(C(=S)NCCCN(C)C)CC2)cc1	none
Clc1ccc2c(N/N=C/c3ccc(Br)cc3)ccnc2c1	L major viab 100.2, WT yeast gro inh 98.7
O=C(N/N=C/c1cccc(F)c1)c1cc(-c2ccco2)nc2ccccc12	WT yeast gro inh 60 (no result: ROMK primary, KCC2 mod)
O=C(O)/C=C/C(=O)NCc1csc2ccccc12	none (no result: L major viab, WT yeast gro inh)
CCOC(=O)c1c(NC(=S)NCC2CCCO2)sc(C)c1C (stereo not given)	ROMK primary 3.5, KCC2 mod 25
Cc1cccc(N2CCN(C(=O)C3(S(=O)(=O)c4ccc(Cl)cc4)CC3)CC2)c1C	L major viab 52
NC(=O)c1ccccc1OC1CCC1	none (no result: L major viab, WT yeast gro inh)
CS(=O)(=O)N1CCCC(C(=O)N2CCN(c3cccc(Cl)c3)CC2)C1 (stereo not given)	none
COC(=O)C1=C(C)N(CCc2cc(OC)c(OC)c(OC)c2)C(=O)N[C@H]1c1ccc(Br)cc1	none
Cc1cc(N/N=C/c2ccncc2)nc2ccccc12	L major viab 73
CC1=NN(C(=O)CSCc2ccccc2)C(O)(c2ccc(F)cc2)C1 (stereo not given)	L major viab 99
O=C(c1sc2cc([N+](=O)[O-])ccc2c1Cl)N1CCCCC1	none (no result: ROMK primary)
Clc1cccc(Oc2ncccn2)c1	L major viab 50
O=C(Nc1ccc(Cl)cn1)c1cc2ccccc2o1	none (no result: ROMK primary)
OC(c1ccccc1)(c1ccc(F)cc1)C(c1ccccc1)N1CCOCC1 (stereo not given)	none (no result: ROMK primary)
Cc1cc(C)c(S(=O)(=O)Nc2cccc(S(=O)(=O)NC3=NCCC3)c2)c(C)c1	none
C=CCn1c(SCc2nc3cc(C(=O)OC)ccc3c(=O)[nH]2)nc2sc(CC)cc2c1=O	L major viab 58.7
Cc1cc(C)cc(N(CC(=O)N/N=C/c2ccncc2)S(=O)(=O)c2ccccc2)c1	L major viab 75.2
O=C(Nc1ccccc1F)C1CCCN(S(=O)(=O)c2ccccc2)C1 (stereo not given)	none
CCOC(=O)/C(=C\c1ccc([N+](=O)[O-])o1)NC(=O)c1ccccc1	L major viab 99 (no result: KCC2 mod)
Cc1ccc(S(=O)(=O)NC(=O)c2cc(C)n(CCCn3ccnc3)c2C)cc1	none (no result: ROMK primary)
CC(=O)Oc1ccc(-c2cccc(C(=O)Oc3ccccc3)c2)cc1	WT yeast gro inh 74
CC(=O)Nc1nc(-c2ccc3c(c2)CCN3S(C)(=O)=O)cs1	none (no result: KCC2 mod)
Cc1no[n+]([O-])c1COc1cccc(/C=C2\N=C(c3ccccc3)OC2=O)c1	L major viab 63.9
CCN(CC)S(=O)(=O)c1ccc(/C=C/C(=O)Nc2ccc(Br)cc2F)cc1	L major viab 98.5
COc1ccc(CCN=C(NS(=O)(=O)c2ccc(Cl)cc2)c2ccccc2)cc1	L major viab 66
CC(C)c1ccc(NC(=O)C2CC(=O)Nc3nc4ccccc4n32)cc1 (stereo not given)	none (no result: L major viab, ROMK primary, WT yeast gro inh)
O=C(Cc1nn[nH]n1)c1ccccc1O	none
CC1Cc2ccccc2N1C(=O)CSc1nccc(=O)[nH]1 (stereo not given)	none
COc1ccc(NC(=O)CCC(=O)N/N=C/c2ccc([N+](=O)[O-])s2)cc1	L major viab 100 (no result: ROMK primary)
O=C(NC(=S)Nc1ncc(Br)cc1Br)c1cncc(Br)c1	none
[O-]/C(=C(\C(=S)Nc1cccc2ccccc12)[n+]1cccc(CO)c1)c1ccc(Cl)s1	none
c1ccc(CCNc2c3c(nc4ncnn24)CCC3)cc1	none
CCNCc1cc(Cl)c(OCc2ccccc2)c(OCC)c1	L major viab 100 (no result: ROMK primary)
OCCCc1nc2n(n1)C(c1cccs1)C=C(c1ccc(Br)cc1)N2 (stereo not given)	WT yeast gro inh 61 (no result: ROMK primary, KCC2 mod)
Cc1ccc(C(=O)/C=C/c2cn(CN3CCN(C)CC3)c3ccccc23)cc1	WT yeast gro inh 84
O=C(CSc1nc2c(sc3ccccc32)c(=O)n1CCCN1CCOCC1)NC1CCCC1	none (no result: KCC2 mod)
CCOC(=O)CN1NC2(CCCC(C)C2)NC1=S (stereo not given)	none (no result: KCC2 mod)
O=C(Nc1nccs1)C1Cc2ccccc2CN1S(=O)(=O)c1ccc(F)cc1 (stereo not given)	L major viab 66 (no result: ROMK primary)
O=C(Nc1cccc(C(F)(F)F)c1)c1cc2c(=O)c3ccccc3oc2nc1C(F)(F)F	L major viab 62 (no result: ROMK primary)
O=C(NCCc1ccc(Cl)cc1)C1CCC(CNc2c(N3CCCCC3)c(=O)c2=O)CC1 (stereo not given)	none
CCCCN(C)CC(O)Cn1cc(/C=C/C(=O)c2cccs2)c2ccccc21 (stereo not given)	L major viab 69 (no result: ROMK primary)
